Assay results: PubChem BioAssay (NCI)
Compounds without any hit were thinned out: in the full panel of roughly 83,000, 20% have a hit.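 48-hour exposure, single concentration, 96-well plates; percent growth endpoint where 0 means no net growth. Active: below 10.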

Columns and labels:
Assay in all cases: NCI-60 one-dose screen, 48 h (100 = growth as untreated, 0 = no growth, -100 = all killed)
HCT-15 colon = conditions: 10 µM unless noted
HT29 colon = conditions: 10 µM unless noted
SNB-75 CNS = conditions: 10 µM unless noted
SNB-19 CNS = conditions: 10 µM unless noted
U251 CNS = conditions: 10 µM unless noted
PC-3 prostate = conditions: 10 µM unless noted
SK-MEL-5 melanoma = conditions: 10 µM unless noted
SK-MEL-28 melanoma = conditions: 10 µM unless noted
SK-MEL-2 melanoma = conditions: 10 µM unless noted
EKVX NSCLC = conditions: 10 µM unless noted
SN12C renal = conditions: 10 µM unless noted
UO-31 renal = conditions: 10 µM unless noted
TK-10 renal = conditions: 10 µM unless noted
ACHN renal = conditions: 10 µM unless noted
CAKI-1 renal = conditions: 10 µM unless noted
A498 renal = conditions: 10 µM unless noted
CCRF-CEM leukemia = conditions: 10 µM unless noted
MOLT-4 leukemia = conditions: 10 µM unless noted
LOX IMVI melanoma = conditions: 10 µM
UACC-62 melanoma = conditions: 10 µM unless noted

Measured: growth

O=C(NCc1ccco1)Nc1cccc2c(NC(=O)NCc3ccco3)cccc12
inactive: HCT-15 colon 99.2% [100 µM] | HT29 colon 55.2% [100 µM] | SNB-75 CNS 49.7% [100 µM] | SNB-19 CNS 52.6% [100 µM] | U251 CNS 64.8% [100 µM] | PC-3 prostate 42.9% [100 µM] | SK-MEL-5 melanoma 90% [100 µM] | SK-MEL-28 melanoma 91.3% [100 µM] | SK-MEL-2 melanoma 78.2% [100 µM] | EKVX NSCLC 116% [100 µM] | SN12C renal 33.9% [100 µM] | UO-31 renal 103% [100 µM] | TK-10 renal 131% [100 µM] | ACHN renal 106% [100 µM] | CAKI-1 renal 100% [100 µM] | A498 renal 110% [100 µM] | CCRF-CEM leukemia 44.7% [100 µM] | MOLT-4 leukemia 59.1% [100 µM]

Nc1ccc(F)cc1F
inactive: HCT-15 colon 108% | HT29 colon 106% | SNB-75 CNS 97.1% | SNB-19 CNS 109% | U251 CNS 106% | PC-3 prostate 89.1% | LOX IMVI melanoma 102% | SK-MEL-28 melanoma 92.7% | SK-MEL-2 melanoma 101% | EKVX NSCLC 105% | SN12C renal 100% | UO-31 renal 98.4% | TK-10 renal 106% | ACHN renal 102% | CAKI-1 renal 94.7% | A498 renal 107% | CCRF-CEM leukemia 102% | MOLT-4 leukemia 107%

OCC(O)COc1ccc(Cl)cc1Cl (stereo unspecified)
inactive: HCT-15 colon 105% | HT29 colon 93.9% | SNB-75 CNS 85.8% | SNB-19 CNS 93.3% | U251 CNS 89.3% | SK-MEL-5 melanoma 109% | UACC-62 melanoma 96.6% | LOX IMVI melanoma 111% | SK-MEL-28 melanoma 96.5% | SK-MEL-2 melanoma 97.4% | EKVX NSCLC 96.5% | SN12C renal 95% | UO-31 renal 89.4% | TK-10 renal 101% | ACHN renal 93.2% | CAKI-1 renal 96% | A498 renal 99% | CCRF-CEM leukemia 119% | MOLT-4 leukemia 99.2%

CCCOCc1cn[nH]n1
inactive: HCT-15 colon 106% | HT29 colon 105% | SNB-75 CNS 98.1% | SNB-19 CNS 115% | U251 CNS 96.1% | SK-MEL-5 melanoma 106% | UACC-62 melanoma 98.2% | LOX IMVI melanoma 98.6% | SK-MEL-28 melanoma 109% | SK-MEL-2 melanoma 104% | EKVX NSCLC 103% | SN12C renal 105% | UO-31 renal 91.6% | TK-10 renal 102% | ACHN renal 110% | CAKI-1 renal 104% | A498 renal 100% | CCRF-CEM leukemia 109% | MOLT-4 leukemia 106%

CCC(C)C1CCC(O)CC1 (stereo unspecified)
inactive: HCT-15 colon 104% | HT29 colon 105% | SNB-75 CNS 91.7% | SNB-19 CNS 112% | U251 CNS 98.8% | PC-3 prostate 100% | UACC-62 melanoma 104% | LOX IMVI melanoma 101% | SK-MEL-28 melanoma 106% | SK-MEL-2 melanoma 104% | EKVX NSCLC 113% | SN12C renal 108% | UO-31 renal 90.7% | TK-10 renal 103% | ACHN renal 105% | CAKI-1 renal 96.6% | A498 renal 103% | CCRF-CEM leukemia 125% | MOLT-4 leukemia 104%

C=CCc1cc(OC)c(OC)c(OC)c1
inactive: HCT-15 colon 99.1% | HT29 colon 98% | SNB-75 CNS 101% | SNB-19 CNS 103% | U251 CNS 102% | PC-3 prostate 100% | UACC-62 melanoma 97.4% | LOX IMVI melanoma 102% | SK-MEL-28 melanoma 115% | SK-MEL-2 melanoma 108% | EKVX NSCLC 111% | SN12C renal 99.5% | UO-31 renal 105% | TK-10 renal 104% | ACHN renal 108% | CAKI-1 renal 100% | A498 renal 100% | MOLT-4 leukemia 104%

CC(C)N(C(=O)c1ccccc1)C(C)C
inactive: HCT-15 colon 104% | HT29 colon 107% | SNB-75 CNS 100% | SNB-19 CNS 113% | U251 CNS 95.9% | SK-MEL-5 melanoma 97.7% | UACC-62 melanoma 108% | LOX IMVI melanoma 104% | SK-MEL-28 melanoma 105% | SK-MEL-2 melanoma 114% | EKVX NSCLC 104% | SN12C renal 107% | UO-31 renal 104% | TK-10 renal 98.2% | ACHN renal 108% | CAKI-1 renal 98.5% | A498 renal 86.6% | MOLT-4 leukemia 111%

CCCc1cccc(CCC)c1NC(=O)Nc1cc(Cl)cc(Cl)c1
inactive: HCT-15 colon 113% | HT29 colon 107% | SNB-75 CNS 108% | SNB-19 CNS 99.5% | U251 CNS 101% | PC-3 prostate 101% | SK-MEL-5 melanoma 94.3% | SK-MEL-28 melanoma 103% | SK-MEL-2 melanoma 106% | EKVX NSCLC 109% | SN12C renal 91% | UO-31 renal 69.7% | TK-10 renal 106% | ACHN renal 101% | CAKI-1 renal 83.5% | A498 renal 95.9% | CCRF-CEM leukemia 91.6% | MOLT-4 leukemia 101%

COc1cc(CC#N)c([N+](=O)[O-])cc1OC
inactive: HCT-15 colon 116% | HT29 colon 108% | SNB-75 CNS 107% | SNB-19 CNS 109% | U251 CNS 95.8% | PC-3 prostate 101% | UACC-62 melanoma 99.8% | LOX IMVI melanoma 102% | SK-MEL-28 melanoma 107% | SK-MEL-2 melanoma 109% | EKVX NSCLC 111% | SN12C renal 104% | UO-31 renal 96% | TK-10 renal 101% | ACHN renal 109% | CAKI-1 renal 102% | A498 renal 107% | CCRF-CEM leukemia 103% | MOLT-4 leukemia 94.6%
